PubChem BioAssay
Values joined by “and” are separate entries in the source; they are usually repeats but may differ in a detail not shown here. Equal values may be shown once.

molecular target: NAD(+) hydrolase SARM1 (Homo sapiens) (UniProt Q6SZW1); experiment: blocking NAD cleavage by SARM1 SAM-TIR – cell lysate, NAD-Glo luminescence (AID 1508614;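 active = compound whose remaining NAD level is above about 45 nM, limit read from the data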;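 note: higher remaining NAD means stronger inhibition of SARM1 NADase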); conditions: SAM-TIR HEK293T lysate NADase, at 1 µM, stronger effect = higher value
Sequence (Q6SZW1 whole entry, looked up): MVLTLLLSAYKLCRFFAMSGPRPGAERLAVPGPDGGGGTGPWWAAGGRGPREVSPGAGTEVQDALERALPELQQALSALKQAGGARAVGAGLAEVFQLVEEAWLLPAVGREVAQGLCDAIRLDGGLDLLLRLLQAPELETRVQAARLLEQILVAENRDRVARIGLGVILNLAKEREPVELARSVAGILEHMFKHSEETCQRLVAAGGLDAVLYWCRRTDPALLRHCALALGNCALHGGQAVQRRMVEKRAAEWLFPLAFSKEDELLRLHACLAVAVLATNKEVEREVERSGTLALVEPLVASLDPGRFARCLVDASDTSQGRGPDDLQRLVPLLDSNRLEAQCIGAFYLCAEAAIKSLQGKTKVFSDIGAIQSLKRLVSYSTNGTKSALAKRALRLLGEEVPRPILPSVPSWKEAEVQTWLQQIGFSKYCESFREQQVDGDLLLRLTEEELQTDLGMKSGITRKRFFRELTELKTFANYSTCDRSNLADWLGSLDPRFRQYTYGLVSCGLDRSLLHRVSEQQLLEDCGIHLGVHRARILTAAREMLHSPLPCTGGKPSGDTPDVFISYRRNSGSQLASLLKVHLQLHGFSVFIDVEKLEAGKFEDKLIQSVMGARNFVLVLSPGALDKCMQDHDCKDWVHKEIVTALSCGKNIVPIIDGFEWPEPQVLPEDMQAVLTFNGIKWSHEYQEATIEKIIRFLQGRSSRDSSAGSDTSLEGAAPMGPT

Remaining NAD, inactive:
COC(=O)[C@H]1[C@H]2C[C@@H]3c4[nH]c5cc(OC)ccc5c4CCN3C[C@H]2C[C@@H](OC(=O)c2cc(OC)c(OC)c(OC)c2)[C@@H]1OC 10 nM, O=c1[nH]c(=O)n([C@H]2C[C@H](O)[C@@H](CO)O2)cc1F 10 nM, CCOC(=O)C(C)(C)Oc1ccc(Cl)cc1 10 nM, O=C(O)CN1C(=O)c2cccc3cccc(c23)C1=O 13 nM, CO[C@@]1(NC(=O)CSCC#N)C(=O)N2C(C(=O)O)=C(CSc3nnnn3C)CS[C@@H]21 10 nM, CO[C@@]12[C@H](COC(N)=O)C3=C(C(=O)C(C)=C(N)C3=O)N1C[C@@H]1N[C@@H]12 10 nM, O=C(Nc1ccc([N+](=O)[O-])cc1Cl)c1cc(Cl)ccc1O 10 nM, CCCCNc1ccc(C(=O)OCCN(C)C)cc1 10 nM, CCn1cc(C(=O)O)c(=O)c2cc(F)c(N3CCNCC3)nc21 10 nM, C[C@@](Cc1ccc(O)c(O)c1)(NN)C(=O)O 10 nM, CCCOc1ccc2nc(NC(=O)OC)[nH]c2c1 10 nM, COc1ccccc1OCC(O)CO (stereo not drawn) 10 nM, Cn1c(=O)c2c(ncn2C)n(C)c1=O 10 nM, CN(C)CCC=C1c2ccccc2C=Cc2ccccc21 10 nM, CCCC(C(=O)OCCN(CC)CC)(c1ccccc1)c1ccccc1 10 nM, C[C@]12CC[C@@H]3c4ccc(O)cc4CC[C@H]3[C@@H]1CCC2=O 10 nM, Clc1ccc2c(c1)CCc1cccnc1C2=C1CCNCC1 10 nM, O=C(O)CCCCCCCC(=O)O 10 nM, CCN(CC)CCNC(=O)c1ccc(NC(C)=O)cc1 10 nM, CN(C)C(=O)Oc1cccc([N+](C)(C)C)c1 10 nM, CCN(CC)C(C)CN1c2ccccc2Sc2ccccc21 (stereo not drawn) 10 nM, C[C@](N)(Cc1ccc(O)c(O)c1)C(=O)O 10 nM, Cc1ccc(C(=O)Nc2ccc(S(=O)(=O)O)c3cc(S(=O)(=O)O)cc(S(=O)(=O)O)c23)cc1NC(=O)c1cccc(NC(=O)Nc2cccc(C(=O)Nc3cc(C(=O)Nc4ccc(S(=O)(=O)O)c5cc(S(=O)(=O)O)cc(S(=O)(=O)O)c45)ccc3C)c2)c1 10 nM, C[C@]12C=CC(=O)C=C1CC[C@H]1[C@@H]3C[C@@H](O)[C@](O)(C(=O)CO)[C@@]3(C)C[C@H](O)[C@@]12F 10 nM, CCCN(CCC)C(=O)C(CCC(=O)O)NC(=O)c1ccccc1 (stereo not drawn) 10 nM, CCN1CCN(C(=O)N[C@@H](C(=O)N[C@@H]2C(=O)N3C(C(=O)O)=C(CSc4nnnn4C)CS[C@H]23)c2ccc(O)cc2)C(=O)C1=O 10 nM, O=NN(CCCl)C(=O)NCCCl 10 nM, COc1cc2c3cc1Oc1cc(ccc1O)C[C@@H]1c4c(cc(OC)c(O)c4Oc4ccc(cc4)C[C@@H]3N(C)CC2)CC[N+]1(C)C 10 nM, CC(=O)OC(C)C[N+](C)(C)C (stereo not drawn) 10 nM, O=C(O)c1cn(-c2ccc(F)cc2)c2cc(N3CCNCC3)c(F)cc2c1=O 14 nM, Nc1ccc(O)c(C(=O)O)c1 10 nM, CCN(CC)C(=O)N1CCN(C)CC1 10 nM, O=C1CCc2cc(OCCCCc3nnnn3C3CCCCC3)ccc2N1 10 nM, NCCCC(=O)O 10 nM, C=CC(N)CCC(=O)O (stereo not drawn) 10 nM, Cc1oncc1C(=O)Nc1ccc(C(F)(F)F)cc1 10 nM, CNC[C@H](O)c1ccc(O)c(O)c1 10 nM, CN(C)CCOC(=O)COc1ccc(Cl)cc1 10 nM, C[N+](C)(C)CCCCCC[N+](C)(C)C 10 nM

molecular target: Mitogen-activated protein kinase 7 (Homo sapiens) (UniProt Q13164); experiment: Gal4-ERK5 driven luciferase induction – cell-based, HTS, primary screen (AID 1508626); conditions: HeLa Gal4-ERK5 transactivation, 18 h, at 5 µM, stronger effect = higher value;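 note: luciferase driven by Gal4-ERK5 fusion binding five Gal4 sites before minimal TATA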
Sequence (Q13164 whole entry, looked up, the tested form may be a part): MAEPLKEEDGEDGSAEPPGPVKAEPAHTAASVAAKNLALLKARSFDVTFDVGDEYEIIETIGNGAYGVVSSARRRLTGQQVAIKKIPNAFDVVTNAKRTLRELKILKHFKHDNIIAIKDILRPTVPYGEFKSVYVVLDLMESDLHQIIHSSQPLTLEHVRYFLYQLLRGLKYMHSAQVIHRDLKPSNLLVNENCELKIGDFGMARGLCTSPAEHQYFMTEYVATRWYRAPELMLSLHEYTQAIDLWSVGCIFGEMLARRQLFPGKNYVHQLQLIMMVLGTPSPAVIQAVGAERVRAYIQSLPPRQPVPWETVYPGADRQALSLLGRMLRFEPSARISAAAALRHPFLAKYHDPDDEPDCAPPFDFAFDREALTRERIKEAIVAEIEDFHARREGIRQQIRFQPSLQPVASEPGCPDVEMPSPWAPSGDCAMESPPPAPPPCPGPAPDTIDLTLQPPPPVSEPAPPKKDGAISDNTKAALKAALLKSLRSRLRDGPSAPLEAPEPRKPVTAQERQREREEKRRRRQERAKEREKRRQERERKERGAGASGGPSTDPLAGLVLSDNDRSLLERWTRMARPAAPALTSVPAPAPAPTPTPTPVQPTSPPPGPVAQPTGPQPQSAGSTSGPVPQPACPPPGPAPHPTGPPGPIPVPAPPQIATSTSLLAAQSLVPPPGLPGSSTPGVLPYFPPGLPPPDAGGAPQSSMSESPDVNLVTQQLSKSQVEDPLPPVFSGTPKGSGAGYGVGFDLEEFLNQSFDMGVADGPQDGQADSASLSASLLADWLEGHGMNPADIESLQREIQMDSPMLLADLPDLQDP

Luciferase signal, inactive:
COC(=O)[C@H]1[C@H]2C[C@@H]3c4[nH]c5cc(OC)ccc5c4CCN3C[C@H]2C[C@@H](OC(=O)c2cc(OC)c(OC)c(OC)c2)[C@@H]1OC 64 AU, O=c1[nH]c(=O)n([C@H]2C[C@H](O)[C@@H](CO)O2)cc1F 12 AU, CCOC(=O)C(C)(C)Oc1ccc(Cl)cc1 44 AU, O=C(O)CN1C(=O)c2cccc3cccc(c23)C1=O 44 AU, CO[C@@]1(NC(=O)CSCC#N)C(=O)N2C(C(=O)O)=C(CSc3nnnn3C)CS[C@@H]21 108 AU, CO[C@@]12[C@H](COC(N)=O)C3=C(C(=O)C(C)=C(N)C3=O)N1C[C@@H]1N[C@@H]12 44 AU, O=C(Nc1ccc([N+](=O)[O-])cc1Cl)c1cc(Cl)ccc1O 24 AU, CCCCNc1ccc(C(=O)OCCN(C)C)cc1 76 AU, CCn1cc(C(=O)O)c(=O)c2cc(F)c(N3CCNCC3)nc21 40 AU, C[C@@](Cc1ccc(O)c(O)c1)(NN)C(=O)O 56 AU, CCCOc1ccc2nc(NC(=O)OC)[nH]c2c1 40 AU, COc1ccccc1OCC(O)CO (stereo not drawn) 160 AU, Cn1c(=O)c2c(ncn2C)n(C)c1=O 32 AU, CN(C)CCC=C1c2ccccc2C=Cc2ccccc21 52 AU, CCCC(C(=O)OCCN(CC)CC)(c1ccccc1)c1ccccc1 60 AU, C[C@]12CC[C@@H]3c4ccc(O)cc4CC[C@H]3[C@@H]1CCC2=O 28 AU, Clc1ccc2c(c1)CCc1cccnc1C2=C1CCNCC1 32 AU and 40 AU, O=C(O)CCCCCCCC(=O)O 24 AU, CCN(CC)CCNC(=O)c1ccc(NC(C)=O)cc1 32 AU, CN(C)C(=O)Oc1cccc([N+](C)(C)C)c1 48 AU, CCN(CC)C(C)CN1c2ccccc2Sc2ccccc21 (stereo not drawn) 36 AU, C[C@](N)(Cc1ccc(O)c(O)c1)C(=O)O 68 AU, Cc1ccc(C(=O)Nc2ccc(S(=O)(=O)O)c3cc(S(=O)(=O)O)cc(S(=O)(=O)O)c23)cc1NC(=O)c1cccc(NC(=O)Nc2cccc(C(=O)Nc3cc(C(=O)Nc4ccc(S(=O)(=O)O)c5cc(S(=O)(=O)O)cc(S(=O)(=O)O)c45)ccc3C)c2)c1 48 AU, C[C@]12C=CC(=O)C=C1CC[C@H]1[C@@H]3C[C@@H](O)[C@](O)(C(=O)CO)[C@@]3(C)C[C@H](O)[C@@]12F 36 AU, CCCN(CCC)C(=O)C(CCC(=O)O)NC(=O)c1ccccc1 (stereo not drawn) 108 AU, CCN1CCN(C(=O)N[C@@H](C(=O)N[C@@H]2C(=O)N3C(C(=O)O)=C(CSc4nnnn4C)CS[C@H]23)c2ccc(O)cc2)C(=O)C1=O 88 AU, O=NN(CCCl)C(=O)NCCCl 204 AU, COc1cc2c3cc1Oc1cc(ccc1O)C[C@@H]1c4c(cc(OC)c(O)c4Oc4ccc(cc4)C[C@@H]3N(C)CC2)CC[N+]1(C)C 32 AU, CC(=O)OC(C)C[N+](C)(C)C (stereo not drawn) 104 AU, O=C(O)c1cn(-c2ccc(F)cc2)c2cc(N3CCNCC3)c(F)cc2c1=O 72 AU, Nc1ccc(O)c(C(=O)O)c1 48 AU, CCN(CC)C(=O)N1CCN(C)CC1 60 AU, O=C1CCc2cc(OCCCCc3nnnn3C3CCCCC3)ccc2N1 96 AU, NCCCC(=O)O 56 AU, C=CC(N)CCC(=O)O (stereo not drawn) 92 AU, Cc1oncc1C(=O)Nc1ccc(C(F)(F)F)cc1 120 AU, CNC[C@H](O)c1ccc(O)c(O)c1 24 AU, CN(C)CCOC(=O)COc1ccc(Cl)cc1 64 AU, C[N+](C)(C)CCCCCC[N+](C)(C)C 52 AU
